From publication PMC5540273 (PLoS ONE, 2017)

Assays:
Conditions in all cases: concentration: 1 μM,replicates: in singlicate; n = 1
CDK8 = tested on: CDK8
CDK9 = tested on: CDK9
CDKL1 = tested on: CDKL1
CDKL2 = tested on: CDKL2
CDKL3 = tested on: CDKL3
CDKL5 = tested on: CDKL5
CHEK1 = tested on: CHEK1
CHEK2 = tested on: CHEK2
CIT = tested on: CIT
CLK1 = tested on: CLK1
CLK2 = tested on: CLK2
CLK3 = tested on: CLK3
CLK4 = tested on: CLK4
CSF1R-autoinhibited = tested on: CSF1R-autoinhibited
CSF1R = tested on: CSF1R
CSK = tested on: CSK
CSNK1A1L = tested on: CSNK1A1L
CSNK1A1 = tested on: CSNK1A1
CSNK1D = tested on: CSNK1D
CSNK1E = tested on: CSNK1E
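Further: KINOMEscan kinase panel screen.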

| Structure (SMILES) | %Inh (CDK8) [%] | %Inh (CDK9) [%] | %Inh (CDKL1) [%] | %Inh (CDKL2) [%] | %Inh (CDKL3) [%] | %Inh (CDKL5) [%] | %Inh (CHEK1) [%] | %Inh (CHEK2) [%] | %Inh (CIT) [%] | %Inh (CLK1) [%] | %Inh (CLK2) [%] | %Inh (CLK3) [%] | %Inh (CLK4) [%] | %Inh (CSF1R-autoinhibited) [%] | %Inh (CSF1R) [%] | %Inh (CSK) [%] | %Inh (CSNK1A1L) [%] | %Inh (CSNK1A1) [%] | %Inh (CSNK1D) [%] | %Inh (CSNK1E) [%] |
| --- | --- | --- | --- | --- | --- | --- | --- | --- | --- | --- | --- | --- | --- | --- | --- | --- | --- | --- | --- | --- |
| COc1cccc(CNC(=O)NC2CCN(c3ccnc(Nc4cc(OC)c(OC)c(OC)c4)n3)C2)c1 (centres unmarked) [GSK1379765] | 29 | 0 | 13 | 22 | 0 | 0 | 0 | 14 | 28 | 21 | 0 | 0 | 16 | 29 | 15 | 20 | 16 | 0 | 14 | 18 |
| CS(=O)(=O)c1cccc(CNc2nc(Nc3ccc4c(c3)[C@@H]3C[C@@H]4CNC3=O)ncc2C(F)(F)F)c1 | 0 | 27 | 71 | 80 | 2 | 0 | 0 | 17 | 51 | 81 | 6 | 0 | 0 | 22 | 5 | 0 | 0 | 0 | 0 | 0 |
| COC(=O)Nc1nc2cc(Oc3ccc(NC(=O)Nc4cc(C(F)(F)F)ccc4Cl)cc3)ccc2[nH]1.Cl [GW697465] | 86 | 0 | 14 | 81 | 0 | 0 | 0 | 41 | 97.9 | 34 | 0 | 13 | 43 | 47 | 99.6 | 0 | 9 | 0 | 69 | 39 |
| O=c1[nH]cc(-c2ccc(O)cc2)c2sc(-c3ccncc3)cc12 [GSK1033723] | 27 | 6 | 7 | 9 | 0 | 0 | 0 | 10 | 45 | 95.7 | 67 | 19 | 95.9 | 2 | 25 | 5 | 13 | 57 | 41 | 46 |
| CSc1nccc(-c2c(-c3ccc(F)cc3)ncn2CCCN2CCOCC2)n1.Cl [SB-217146] | 1 | 0 | 36 | 10 | 0 | 11 | 0 | 0 | 0 | 0 | 0 | 0 | 18 | 0 | 0 | 0 | 0 | 6 | 54 | 10 |
| CC(=O)Nc1ccc(-c2cc3ncnc(SCC(=O)O)c3s2)cc1 | 0 | 85 | 16 | 0 | 26 | 18 | 1 | 26 | 0 | 31 | 53 | 9 | 32 | 41 | 48 | 12 | 5 | 33 | 4 | 0 |
| CCn1c(-c2nonc2N)nc2cncc(Br)c21 [SB-738004] | 50 | 4 | 2 | 0 | 0 | 0 | 0 | 41 | 0 | 22 | 77 | 9 | 37 | 95.1 | 5 | 11 | 0 | 12 | 13 | 19 |
